Screens as filed in PubChem.
Only some compounds are listed: those with a hit (about 3.2% of all), similar ones and a draw of the others.
PrPC TRFRET – cell surface PrPC inhibition, primary TR-FRET screen | TR-FRET read-out | inhibition, % at 13.8 µM | hit rate 0.43% among 370,000 | AID 720596; in the data active means inhibition above about 24%; further: 0% = median of the test wells and 100% = reference compound wells
TcdB GH inh – inhibitors of Clostridioides difficile toxin B glycohydrolase; P18177; TcdB glycohydrolase enzymatic assay, plate reader; inhibition, % at 9.99 µM; hit rate 0.24% among 350,000; in the data active means inhibition above about 10%
Mtb FBA inh – Mtb fructose-bisphosphate aldolase inhibition; inhibition, % at 1 µM; purified M. tuberculosis FBA, fluorescence read-out; hit rate 2.3% among 360,000; in the data active means inhibition above about 27%;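 further: 0% = vehicle and 100% = reference inhibitor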
Yp Topo-I inh – inhibitors of Yersinia pestis topoisomerase I | Y. pestis Topo-I cleavage product accumulation, plate reader | activity, % at 10 µM | hit rate 0.064% among 360,000 | AID 504884; in the data active means activity above about 50%, passing the limit was not always enough
GDH-TPI counter – inhibits GDH-TPI coupling enzymes, artifact for Mtb FBA screen; hit rate 1.2% among 360,000; GDH-TPI coupled enzyme counterscreen, NADH absorbance; inhibition, % at 4.8 µM; in the data active means inhibition above about 30%;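 further: 0% = DMSO wells and 100% = wells lacking the enzyme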
* hit, by the source's call; x = not tested or not shown; + = active, no number.

SMILES	PrPC TRFRET	TcdB GH inh	Mtb FBA inh	Yp Topo-I inh	GDH-TPI counter
C=CCNc1oc(-c2cccs2)nc1C#N	1	x	+	2	28
CCOC(=O)c1sc(=S)n(-c2ccccc2Cl)c1C	-3	1	3	-1	39*
COc1ccccc1-c1coc2c(CN3CCN(C)CC3)c(O)ccc2c1=O	3	x	132*	2	22
CC1(C)Nc2ccccc2C(=O)N1c1ccccc1	8	-1	115*	-2	8
CCOC(=O)c1nc(-c2ccccc2)oc1N(C)C	-9	x	131*	-12	15
Cn1cnnc1SCc1ccc(C(=O)N=Nc2c(O)n(C)c3ccccc23)cc1	-42	x	2	13	33*
CCOc1ccc(-c2nnc(-c3cccs3)o2)cc1OCC	-7	x	25	1	18
CN(C)CC(=O)Nc1ccc2c(c1)[C@@H]1C[C@@H](CC(=O)N3CCN(C)CC3)O[C@H](CO)[C@@H]1O2	x	-2	x	x	x
COCCNCC(=O)NCC12CC3CC(CC(C3)C1)C2	9	x	1	5	5
C[C@@H]1CN([C@H](C)CO)C(=O)c2cc(NS(=O)(=O)c3ccc(Cl)cc3)ccc2O[C@@H]1CN(C)Cc1ccc(C(=O)Nc2ccccc2N)cc1	x	0	x	x	x
Cc1c(C(=O)Nc2nc3ccccc3[nH]2)oc2ccc(Br)cc12	-3	1	3	1	4
COC(=O)Nc1nnc(-c2ccccc2Cl)s1	-5	x	48*	-2	2
CCc1cc(=O)oc2cc(C)cc(OCC(=O)NCCCN3CCOCC3)c12	1	1	116*	-1	21
Cc1ccc(-c2ccc(/C=N/n3cnnc3)o2)cc1	-15	1	2	-7	25
N#Cc1nc(-c2ccccc2F)oc1N1CCCCC1	-2	0	+	2	20
Cc1noc(C)c1NC(=O)Nc1ccc2c(c1)C(=O)N([C@@H](C)CO)C[C@H](C)[C@@H](CN(C)C(=O)Nc1ccc(C(F)(F)F)cc1)O2	x	1	x	x	x
CCN(CC)c1ccc(C(=O)c2ccccc2C(=O)O)c(O)c1	4	x	-6	1	42*
COCCNC(=O)C[C@H]1CC[C@H]2[C@@H](COC[C@H](O)CN2S(=O)(=O)c2ccccc2C)O1	x	1	x	x	x
CC(=O)NCCC1CCN(c2nc3nonc3nc2N(C)Cc2ccccc2)CC1	-11	0	0	3	37*
CCN1CCN(c2nc3ccccc3n3cnnc23)CC1	-5	2	-2	-5	32*
COc1ccc(-c2sc3cc(OC)ccc3c2-c2ccc(OCCN3CCCCC3)cc2)cc1	7	0	x	x	x
CC(C)C#Cc1ccc([C@H]2[C@@H](C#N)N(C(=O)CN(C)C)[C@@H]2CO)cc1	x	1	x	x	x
CC(=O)N/C(=C\c1ccccc1)C(=O)Nc1ccc(O)cc1	1	13*	1	-4	2
COCC(=O)N1CC[C@@H]2[C@@H](CO)N(C)c3ccc(-c4ccccc4)cc3[C@@H]21	x	13*	x	x	x
Cc1nc(SCC(=O)Nc2sccc2C(N)=O)c2c(C)c(C)sc2n1	-2	-2	-1	19	6
SMILES	PrPC TRFRET	TcdB GH inh	Mtb FBA inh	Yp Topo-I inh	GDH-TPI counter
N=c1c(C(=O)NCc2ccco2)cc2c(=O)n3ccccc3nc2n1Cc1ccccc1	-25	x	163*	-7	15
COc1ccc(-c2cc(C(=O)OCC(=O)Nc3cc(C)on3)c3ccccc3n2)cc1OC	5	x	-1	1	0
O=C1CSC(=Nc2ccc(O)cc2)N1	-3	15*	-3	-6	-6
COc1cc(NS(=O)(=O)c2ccc(NC(=S)NC(=O)c3sc4ccccc4c3Cl)cc2)nc(OC)n1	9	x	0	17	9
CCCC(O)C#Cc1cnc2c(c1)C(=O)N([C@H](C)CO)C[C@H](C)[C@H](CN(C)S(=O)(=O)c1cn(C)cn1)O2 (stereo partly specified)	x	-2	x	x	x
O=S(=O)(N/N=C\c1cccnc1)c1ccccc1	3	1	1	-2	5
COc1cc(-c2ccc3c(=O)c4ccccc4sc3c2)cc(OC)c1OC	-3	-1	6	1	12
CN(C)c1oc(-c2ccco2)nc1C#N	0	x	127*	2	16
COc1ccc(/C=C2/C(=N)N3N=C(CC(=O)N4CCCC4)SC3=NC2=O)cc1	-4	1	-1	0	10
N#Cc1c(N)n(CCCN2CCOCC2)c2nc3ccccc3nc12	-16	x	192*	1	18
Cc1ccc(-c2cc(C(=O)NN=Cc3ccccc3OCC(=O)O)[nH]n2)cc1	0	x	x	x	x
COc1ccccc1-c1coc2c(CN3CCCCC3C)c(O)ccc2c1=O (stereo unspecified)	-1	0	135*	6	30
O=C(NCc1ccco1)c1ccc(=O)oc1	3	x	-1	3	50*
CCN(CC)c1ccc(/C=N/n2c(-c3ccccc3Br)n[nH]c2=S)cc1	-13	1	3	6	38*
C[n+]1ccc(-c2ccccc2)c2ccccc21	-57	0	143*	3	15
COc1ccc(-c2nc(C#N)c(N3CCC(C(N)=O)CC3)o2)cc1OC	3	x	+	-3	21
CCCCOCCCn1c(N)c(C(=O)OCCOC)c2nc3ccccc3nc21	-10	x	134*	18	15
C[C@@H]1CN([C@H](C)CO)C(=O)c2cc(C#Cc3ccncc3)cnc2O[C@H]1CN(C)S(=O)(=O)c1ccccc1F	x	1	x	x	x
COc1ccc(C2CC(=O)c3c(O)cc(O)cc3O2)cc1O (stereo unspecified)	-3	2	-2	-10	13
COc1ccc(C2=NNC(c3ccco3)=Nc3ccc(F)cc32)cc1	3	1	-2	8	5
CC(C)CC(=O)N1CCN(Cc2ccc(Br)cc2)CC1	-2	11*	1	7	-2
COc1ccc(-c2nc(C#N)c(N3CCN(c4cccc(Cl)c4)CC3)o2)cc1OC	-7	x	0	6	9
COc1ccc2c(ccc[n+]2CC(=O)c2ccccc2)c1	-35	2	26	3	13
Cc1c(CCCC(=O)O)sc(N)c1C(=O)c1cccc(C(F)(F)F)c1	-1	11*	-1	-8	4
O=C(O)c1cc(N/N=C/c2ccc(N3CCOCC3)s2)ccc1Cl	-2	-5	-3	3	22
CCNC(=S)N/N=C(\C)c1ccc(Cl)s1	-8	x	-1	6	31*
Cc1c(NC(=O)c2cc3c(s2)-c2ccccc2OC3)cccc1[N+](=O)[O-]	4	x	0	-5	36*
Cc1cccc(NC(=O)c2ccc(N3CCOCC3)c([N+](=O)[O-])c2)n1	-14	13*	-2	5	11
CCC(=O)N1C[C@@H]2[C@H](c3ccccc31)[C@H](CO)N2C(=O)Nc1ccccc1	x	1	x	x	x
